# Unmarked numbers belong to inactive results. Inconclusive results are not listed. Where a call stands in place of a potency, no number is given. The source made the active and inactive calls. Unless noted, the call rests on the fitted dose curve; in most records, active means well fitted curve in the direction sought with a large enough effect in the repeat runs; inconclusive means weak or mixed curves; inactive means no such curve, though single readings can be large; an effect the other way counts as inactive or inconclusive.
# Key:
# [1] = qHTS assay for small molecule agonists of the p53 signaling pathway (AID 651631; calls by dose curve; further: nearly all actives have a fitted effect of over 15% in size; further: potency means the concentration at half of the fitted maximal effect)
# Procedure, shortened: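 Fluorescence intensity from cleaved LiveBLAzer B/G substrate (2 h, room temperature) served as the signal. Beforehand, HCT-116 reporter cells bearing p53 response elements were treated 16 h at 37 °C with DMSO-dissolved compounds.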
# [2] = qHTS assay for small molecules that induce genotoxicity in human embryonic kidney cells expressing luciferase-tagged ATAD5 (AID 651632); further: nearly all actives have a fitted effect of over 15% in size
# Procedure, shortened: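 ATAD5-luc HEK293T, 2,000 cells/well; cpd or DMSO pin-transferred; 16 hr, 37C/5% CO2; Amplite 30 min RT; luminescence.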
# [3] = qHTS assay for small molecule agonists of the p53 signaling pathway - cell viability (AID 651633; calls by dose curve; further: nearly all actives have a fitted effect of over 30% in size; further: potency means the concentration at half of the fitted maximal effect)
# Procedure, shortened: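 p53RE-bla cells, seeded at 4,000 per well and rested 5 h at 37 C/5% CO2, received compounds in DMSO for 16 h at 37 C. CellTiter-Glo was then added, and luminescence was read after 30 min at room temperature to gauge cytotoxicity.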
# [4] = qHTS assay for small molecules that induce genotoxicity in human embryonic kidney cells expressing luciferase-tagged ATAD5 - cell viability (AID 651634; calls by dose curve; further: nearly all actives have a fitted effect of over 25% in size; further: potency means the concentration at half of the fitted maximal effect)
# Procedure, shortened: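 Fluorescence from CellTiter-Fluor, reporting protease activity within live cells, served as the viability read-out. HEK293T cells carrying luciferase-tagged ATAD5 had been treated with compound for 15.5 hr at 37C.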
# [5] = qHTS assay for small molecule disruptors of the mitochondrial membrane potential - cell viability (AID 720634; calls by dose curve; further: nearly all actives have a fitted effect of over 20% in size; further: potency means the concentration at half of the fitted maximal effect)
# Procedure, shortened: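 Cells: HepG2, 2,000/well, attached overnight. Compound 1 hr, 37 C/5% CO2. +m-MPI dye, +CellTiter-Glo 30 min RT. Readout: luminescence (ATP).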
# [6] = qHTS assay to test for compound auto fluorescence at 590 nm (red) in HepG2 cells (AID 720674)
# Procedure, shortened: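 Rose Bengal sodium served as the red fluorophore standard. HepG2 monolayers (overnight attachment, MEM with 10% FBS) were exposed to test compounds for 1 hr at 37 C and read at Ex 540/Em 590 nm.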
# [7] = qHTS assay to test for compound auto fluorescence at 535 nm (green) in HepG2 cells (AID 720675)
# [8] = qHTS assay to test for compound auto fluorescence at 460 nm (blue) in HEK293 cells (AID 720678)
# Procedure, shortened: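 Blue read-out at excitation 405 nm and emission 460 nm follows overnight compound exposure of HEK293 cells at 37C in 5% CO2. Activity is given as auto fluorescence equivalency to triamterene.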
# [9] = qHTS assay to test for compound auto fluorescence at 590 nm (red) in HEK293 cells (AID 720679)
# Procedure, shortened: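 Red channel, Ex/Em 540/590nm; signal expressed as equivalency to Rose Bengal sodium. HEK293, 2,000 cells/well, 10% dialyzed FBS; 23 nL compound pinned after 4-5 hr attachment; overnight 37C/5% CO2 before reading.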
# [10] = qHTS assay to test for compound auto fluorescence at 535 nm (green) in HEK293 cells (AID 720680)
# [11] = qHTS assay to test for compound auto fluorescence at 460 nm (blue) in HEK293 cell free culture (AID 720681)
# Procedure, shortened: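 Test compounds were pinned into cell-free culture medium (DMEM with 10% FBS) and fluorescence was read directly at Ex/Em 405/460 nm. Signals were expressed as fluorescence equivalents of triamterene, with DMSO vehicle as control.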
# [12] = qHTS assay to test for compound auto fluorescence at 535 nm (green) in HEK293 cell free culture (AID 720682)
# Procedure, shortened: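 Intrinsic compound fluorescence is measured in culture medium containing 10% FBS, with excitation at 485 nm and detection at 535 nm, referenced to fluorescein.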
# [13] = qHTS assay to test for compound auto fluorescence at 590 nm (red) in HEK293 cell free culture (AID 720683)
# Procedure, shortened: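 Tox21 10K library compounds were pinned into cell-free DMEM with 10% FBS and fluorescence was read at excitation 540 nm. Activity is expressed as Rose Bengal sodium equivalency.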
# [14] = qHTS assay to test for compound auto fluorescence at 590 nm (red) in HepG2 cell free culture (AID 720684)
# Procedure, shortened: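 Measured in medium alone (MEM containing 10% FBS) following pintool addition of compound; emission at 590 nm with 540 nm excitation, referenced to Rose Bengal sodium.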
# [15] = qHTS assay to test for compound auto fluorescence at 460 nm (blue) in HepG2 cell free culture (AID 720685)
# Procedure, shortened: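 Compound (23 nL) or DMSO pinned into cell-free MEM with 10% FBS; blue fluorescence read at 405/460 nm excitation/emission, expressed as auto-fluorescence equivalency to triamterene.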
# [16] = qHTS assay to test for compound auto fluorescence at 535 nm (green) in HepG2 cell free culture (AID 720686)
# [17] = qHTS assay to test for compound auto fluorescence at 460 nm (blue) in HepG2 cells (AID 720687)
# Procedure, shortened: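 Cells (2,000/well in MEM with 10% FBS) attached overnight at 37 C, then were exposed to compound or DMSO for 1 hr at 37 C, 5% CO2. Fluorescence read at Ex/Em 405/460 nm, expressed as triamterene-equivalent signal.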
# [18] = target: Glucocorticoid receptor (Homo sapiens) (UniProt P04150); experiment: qHTS assay to identify small molecule agonists of the glucocorticoid receptor (GR) signaling pathway (AID 720691; active means well fitted activation curve with a large enough effect in the signal ratio in the repeat runs, not every such curve was filed as active; the % refers to the signal ratio); settings: GR-bla HeLa, beta-lactamase reporter ratio, 18 h; activation: at 62.4 µM (top of the series)
# Sequence of Glucocorticoid receptor (Homo sapiens) (P04150 whole entry, looked up): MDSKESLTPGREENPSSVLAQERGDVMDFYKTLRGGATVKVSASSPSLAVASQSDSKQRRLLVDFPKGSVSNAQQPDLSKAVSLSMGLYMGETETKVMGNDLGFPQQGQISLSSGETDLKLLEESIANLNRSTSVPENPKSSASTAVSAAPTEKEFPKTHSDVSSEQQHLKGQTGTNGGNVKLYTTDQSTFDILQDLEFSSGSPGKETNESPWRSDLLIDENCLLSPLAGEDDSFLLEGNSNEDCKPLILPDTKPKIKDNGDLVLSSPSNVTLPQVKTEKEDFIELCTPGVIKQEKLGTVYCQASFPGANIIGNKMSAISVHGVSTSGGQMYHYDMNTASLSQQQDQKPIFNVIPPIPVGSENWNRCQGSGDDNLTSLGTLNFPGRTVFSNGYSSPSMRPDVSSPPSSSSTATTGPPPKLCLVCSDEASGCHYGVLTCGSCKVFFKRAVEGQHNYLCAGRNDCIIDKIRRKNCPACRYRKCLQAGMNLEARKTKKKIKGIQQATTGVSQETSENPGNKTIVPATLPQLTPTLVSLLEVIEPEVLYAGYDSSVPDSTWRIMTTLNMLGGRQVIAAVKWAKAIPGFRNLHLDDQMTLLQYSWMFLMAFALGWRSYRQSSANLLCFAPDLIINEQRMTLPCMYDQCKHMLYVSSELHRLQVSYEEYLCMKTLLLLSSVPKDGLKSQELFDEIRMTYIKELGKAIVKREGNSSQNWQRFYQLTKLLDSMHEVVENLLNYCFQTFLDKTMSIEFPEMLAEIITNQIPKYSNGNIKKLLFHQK
# Procedure, shortened: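 Fluorescence intensity from LiveBLAzer B/G FRET substrate (2 h, room temperature) reports beta-lactamase expression driven by the glucocorticoid response element in GR-bla HeLa cells after 18 h compound exposure at 37 C.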
# [19] = target: Glucocorticoid receptor (Homo sapiens) (UniProt P04150); experiment: qHTS assay to identify small molecule antagonists of the glucocorticoid receptor (GR) signaling pathway (AID 720692; active means well fitted inhibition curve with a large enough effect in the signal ratio in the repeat runs, not every such curve was filed as active; the % refers to the signal ratio)
# Procedure, shortened: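 HeLa GR-bla cells; cmpd + dex 5 nM final, 18 h 37 C; LiveBLAzer B/G FRET substrate 2 h RT; fluorescence intensity read. Antagonist mode, qHTS.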
# [20] = qHTS assay for small molecule disruptors of the mitochondrial membrane potential (AID 720635); further: potency means the concentration at half of the fitted maximal effect
# Procedure, shortened: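 HepG2 cells (2,000/well) attached overnight at 37C, then took compound for 1 hr at 37C, 5% CO2. Mito-MPS dye was added for 30 min; fluorescence was read at 490/535 nm (monomers) and 540/590 nm (aggregates).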
smiles,measurement,setting,value
C=C(C)C(=O)OCC[N+](C)(C)C,Potency,[1],inactive
same,Potency,[2],inactive
same,Potency,[3],inactive
same,Potency,[4],inactive
same,Potency,[5],inactive
same,Potency,[6],inactive
same,Potency,[7],inactive
same,Potency,[8],inactive
same,Potency,[9],inactive
same,outcome,[10],inactive
same,Potency,[11],inactive
same,outcome,[12],inactive
same,Potency,[13],inactive
same,Potency,[14],inactive
same,Potency,[15],inactive
same,Potency,[16],inactive
same,Potency,[17],inactive
same,Potency,[18],inactive
same,Potency,[19],inactive
CC(C)(C)C(=O)OCOC(=O)[C@@H]1N2C(=O)[C@@H](NC(=O)[C@H](N)c3ccccc3)[C@H]2SC1(C)C,Potency,[1],inactive
same,Potency,[2],inactive
same,Potency,[3],inactive
same,Potency,[4],inactive
same,Potency,[5],inactive
same,Potency,[20],inactive
same,"fluorescence, relative to Rose Bengal",[6],0.612% [at 18.6 µM]
same,"fluorescence, % of fluorescein control",[7],-0.113% [at 18.6 µM]
same,"fluorescence, % of triamterene",[8],0.0033% [at 18.6 µM]
same,"fluorescence, % of fluorescein",[10],-0.024% [at 18.6 µM]
same,"fluorescence, % of fluorescent control",[11],0.0397% [at 18.6 µM]
same,activity change,[12],0.023% [at 18.6 µM]
same,"fluorescence, % of fluorescent control",[13],0.0827% [at 18.6 µM]
same,"fluorescence, % of Rose Bengal",[14],-0.0322% [at 18.6 µM]
same,"fluorescence, % of fluorescein control",[16],-0.0041% [at 18.6 µM]
same,"fluorescence, % of fluorescent control",[17],0.061% [at 18.6 µM]
NC(=O)N1C(=O)C(C(=O)c2cc(Cl)cs2)c2cc(F)c(Cl)cc21 (stereo not drawn),Potency,[1],2.17 µM (active)
same,Potency,[2],inactive
same,Potency,[3],1.37 µM (active)
same,Potency,[4],27.3 µM (active)
same,Potency,[5],0.217 µM (active)
same,Potency,[6],inactive
same,Potency,[7],inactive
same,Potency,[8],inactive
same,outcome,[10],inactive
same,Potency,[11],inactive
same,outcome,[12],inactive
same,Potency,[13],inactive
same,Potency,[14],inactive
same,Potency,[15],inactive
same,Potency,[16],inactive
same,Potency,[17],inactive
CCCC1O[C@@H]2C[C@H]3[C@@H]4CCC5=CC(=O)C=C[C@]5(C)[C@H]4[C@@H](O)C[C@]3(C)[C@]2(C(=O)CO)O1 (stereo partly drawn),Potency,[1],inactive
same,Potency,[2],inactive
same,Potency,[3],inactive
same,Potency,[4],inactive
same,Potency,[5],inactive
same,Potency,[20],inactive
same,Potency,[6],inactive
same,Potency,[7],inactive
same,Potency,[8],inactive
same,outcome,[10],inactive
same,Potency,[11],inactive
same,outcome,[12],inactive
same,Potency,[13],inactive
same,Potency,[14],inactive
same,Potency,[15],inactive
same,Potency,[16],inactive
same,Potency,[17],inactive
O=C(Nc1cccc(Cl)c1)OCC#CCCl,Potency,[1],8.63 µM (active)
same,Potency,[2],inactive
same,Potency,[3],68.6 µM (active)
same,Potency,[4],61.1 µM (active)
same,Potency,[20],21.7 µM (active)
same,Potency,[6],inactive
same,Potency,[7],inactive
same,Potency,[8],inactive
same,outcome,[10],inactive
same,Potency,[11],inactive
same,outcome,[12],inactive
same,Potency,[13],inactive
same,Potency,[14],inactive
same,Potency,[15],inactive
same,Potency,[16],inactive
same,Potency,[17],inactive
CCCCCOC(=O)CCCC,Potency,[1],inactive
same,Potency,[2],inactive
same,Potency,[3],inactive
same,Potency,[4],inactive
same,Potency,[5],inactive
same,Potency,[20],inactive
same,Potency,[6],inactive
same,Potency,[7],inactive
same,Potency,[8],inactive
same,outcome,[10],inactive
same,Potency,[11],inactive
same,outcome,[12],inactive
same,Potency,[13],inactive
same,Potency,[14],inactive
same,Potency,[15],inactive
same,Potency,[16],inactive
same,Potency,[17],inactive
same,Potency,[18],inactive
same,Potency,[19],inactive

# From PubChem BioAssay (Tox21)
